Compound activity: PubChem BioAssay, several laboratories
Hits are enriched below; roughly 6.6% of the tested compounds scored in any of these assays.
Autofluor counter – counter-screen for toxin protease inhibitors: compound fluorescence. compound autofluorescence counterscreen, microsphere flow cytometry; stronger effect = higher value. fluorescence intensity (concentration not given with the values). 360,000 compounds, 3.1% hits; in the data active means fluorescence intensity above about 16000; inconclusive means no clear call, values can overlap the other calls
Anthrax LF prot – anthrax lethal factor protease inhibition; multiplex microsphere protease cleavage assay, LF; inhibition, % at 10 µM; 360,000 compounds, 0.12% hits; AID 588501
FBA Mtb inh – inhibits M. tuberculosis FBA enzyme | purified M. tuberculosis FBA, fluorescence read-out | AID 588726 | 360,000 compounds, 2.3% hits | P9WQA3 | inhibition, % at 1 µM; in the data active means inhibition above about 27%
Target sequence (P9WQA3 whole entry, looked up): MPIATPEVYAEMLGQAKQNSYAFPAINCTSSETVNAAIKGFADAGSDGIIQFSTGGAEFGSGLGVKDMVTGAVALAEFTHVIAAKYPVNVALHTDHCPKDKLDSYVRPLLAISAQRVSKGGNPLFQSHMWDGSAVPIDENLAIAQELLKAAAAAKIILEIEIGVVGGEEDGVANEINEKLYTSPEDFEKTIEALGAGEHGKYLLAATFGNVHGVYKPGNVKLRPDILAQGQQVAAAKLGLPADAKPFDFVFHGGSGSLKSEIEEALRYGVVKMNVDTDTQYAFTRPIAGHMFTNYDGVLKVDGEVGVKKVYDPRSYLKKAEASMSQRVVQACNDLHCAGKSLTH
GDH-TPI inh – counter-screen for M. tuberculosis FBA inhibitors: GDH-TPI coupled enzymes; GDH-TPI coupled enzyme counterscreen, NADH absorbance; inhibition, % at 4.8 µM; 360,000 compounds, 1.2% hits; in the data active means inhibition above about 30%
BoNT F protease – blocks Botulinum neurotoxin F light chain protease; 360,000 compounds, 0.22% hits; inhibition, % at 10 µM; Multiplex microsphere protease cleavage assay, flow cytometry; in the data active means inhibition above about 35%, passing the limit was not always enough; inconclusive means no clear call, values can overlap the other calls
BoNT-A LC inh2 – inhibitors of Botulinum neurotoxin A light chain protease. 360,000 compounds, 0.17% hits. inhibition, % at 10 µM. multiplex microsphere protease substrate cleavage, flow cytometry
Hits are given with their value; . = inactive; ? = inconclusive; / = no result shown; + = active, no number. Unless noted, no stated cut-off is given here; in the data, active means inhibition above about 30%; inconclusive means no clear call, values can overlap the other calls; inactive means below that.

SMILES | Autofluor counter | Anthrax LF prot | FBA Mtb inh | GDH-TPI inh | BoNT F protease | BoNT-A LC inh2
CCCn1c(N)c(C(=O)CSc2nnc(-c3ccoc3C)n2C)c(=O)n(C)c1=O | . | . | . | . | . | .
COc1ccc2cc(CN(Cc3cccs3)Cc3nnnn3Cc3ccccc3)c(=O)[nH]c2c1 | 24337 | . | . | . | . | .
N#CCCCSc1ncccc1-c1nc2ccccc2[nH]1 | 19935 | . | . | . | . | .
O=C(O)c1ccccc1-c1cc2ccccc2[nH]1 | . | . | . | . | . | .
O=C(CSc1ncn[nH]1)N1CCN(S(=O)(=O)c2ccc(Cl)cc2)CC1 | 21069 | . | . | . | . | .
COc1ccc(-c2cc(C(=O)N3CCCc4ccccc43)no2)cc1 | 22780 | . | . | . | . | ?
COc1ccc(CNc2nc3c(c(=O)n(Cc4ccc(Br)cc4)c(=O)n3C)n2C)cc1 | 20995 | . | . | . | . | .
Cn1c(CC(=O)Nc2ccccc2)nnc1SCC(=O)NC1CCCC1 | . | . | . | . | . | .
c1ccc(CNc2ccc(CNc3ncn[nH]3)cc2)cc1 | 22732 | . | . | . | . | ?
COc1ccccc1CC(O)CC1c2c(cc3c(c2OC)OCO3)CCN1C (stereo unspecified) | . | . | . | . | . | .
C[C@@H]1CN([C@H](C)CO)C(=O)CCCn2nncc2CO[C@H]1CN(C)CC1CC1 | . | . | . | / | . | .
Fc1ccccc1-c1nnc2c3ccccc3nc(N3CCOCC3)n12 | 19272 | . | . | . | . | .
COc1ccccc1NC(=O)C1CCCN(c2nc(C)cc(C)n2)C1 (stereo unspecified) | . | . | . | . | . | .
Cn1nc(-c2ccc(N3CCOCC3)c(NS(=O)(=O)c3ccccc3)c2)c2ccccc2c1=O | 22480 | . | . | . | . | .
Nc1ccc(-c2nc3cc(N)ccc3n2CCO)cc1 | . | . | + | . | . | .
CCCCNS(=O)(=O)c1ccc2nc(-c3cccnc3)cc(C(=O)NCCOC)c2c1 | . | . | . | 31.8 | . | .
Cc1cccnc1NC(=O)CNC(=O)COc1ccccc1 | . | . | . | . | . | .
O=C(c1ccc(=O)[nH]n1)N1CCc2ccccc2C1 | . | . | . | . | . | .
Cc1ccc(N2CCN(C(=O)N3CCCC3)CC2)cc1C | 16586 | . | . | . | . | .
COc1ccc(C(=O)C2CCCN(Cc3cccc(C)n3)C2)c(OC)c1 (stereo unspecified) | . | . | . | . | . | .
COc1ccc(CN2CCN(S(=O)(=O)c3ccccc3)CC2)c(OC)c1OC | . | . | . | . | ? | ?
CC1(C(=O)Nc2cccc3cccnc23)CCN1Cc1ccc(-c2ccccc2)o1 (stereo unspecified) | . | . | . | . | . | .
Cc1ccc(NC(=O)CN(C)S(=O)(=O)c2ccc3c(c2)n(C)c(=O)c(=O)n3C)cc1 | . | . | . | . | . | .
O=C1C2CC=CCC2C(=O)N1c1cccc(OS(=O)(=O)c2ccc3ccccc3c2)c1 (stereo unspecified) | 20101 | . | . | . | . | ?
CN(C)c1ccc(/C=N/NC(=S)NCc2ccccc2)cc1 | . | . | . | 32 | . | .
SMILES | Autofluor counter | Anthrax LF prot | FBA Mtb inh | GDH-TPI inh | BoNT F protease | BoNT-A LC inh2
Cc1ccc2sc(NC(=O)CSc3nc(C)cc(C)c3C#N)nc2c1 | 22663 | . | . | . | . | ?
CCc1nnc(NC(=O)Cc2cc(OC)c(OC)c(OC)c2)s1 | . | . | . | . | . | .
O=C(c1ccc(F)cc1F)N1CCN(c2n[nH]c(=O)[nH]c2=O)CC1 | . | . | . | . | . | .
CC(C)NC(=O)COc1ncnc2sccc12 | 18786 | . | . | . | . | .
CO[C@H]1/C=C/O[C@@]2(C)Oc3c(C)c(O)c4c(O)c(c(C=NN5CCN(C)CC5)c(O)c4c3C2=O)NC(=O)/C(C)=C\C=C\[C@H](C)[C@H](O)[C@@H](C)[C@@H](O)[C@@H](C)[C@H](OC(C)=O)[C@@H]1C | . | . | . | . | . | .
CCCCc1ccc(Nc2nc(CCC)cc(=O)[nH]2)cc1 | . | . | . | . | . | .
CCOC(=O)C1C(c2ccccc2Cl)NC(=O)N(C)C1(O)C(F)(F)F (stereo unspecified) | 16952 | . | . | . | . | .
CCOC(=O)c1[nH]c(C)c(C(=O)NCc2ccccn2)c1C | 21338 | . | . | . | . | .
CSc1ncccc1C(=O)NCC12CC3CC(CC(C3)C1)C2 | . | . | . | . | . | .
COc1ccc(NC(=O)/C=C/c2c(Cl)nc3ccccn23)cc1 | . | . | . | . | . | .
Cc1ccccc1NC(=O)COC(=O)c1ccc(S(=O)(=O)N2CCCC2)cc1 | . | . | . | . | . | .
O=C(CCCc1nc(-c2ccc(Cl)cc2)no1)N1CCOCC1 | . | . | . | . | . | .
O=S(=O)(c1ccc(Cl)c(Cl)c1)N1CCc2nc3ccccc3n2CC1 | 17740 | . | . | . | . | .
CCOc1ccc(S(=O)(=O)N2CCCCC2)cc1NC(=O)CN1C(=O)NC(C)(c2ccc(C)cc2)C1=O (stereo unspecified) | / | / | . | . | / | /
S=C(NCc1ccccc1)NN1CCOCC1 | . | . | . | . | . | .
CCOc1cc(CN2CCN(c3cccc(C(F)(F)F)c3)CC2)ccc1O | 20233 | . | . | . | . | .
COc1ccc2c(=O)c(-c3ccccc3)coc2c1 | . | . | . | . | . | .
CC1(C(=O)NS(=O)(=O)c2ccccc2Cl)CCN1C(=O)CCC1CCCC1 (stereo unspecified) | . | . | . | . | . | .
CCn1nc(NC(=O)c2ccco2)c2cc3ccccc3nc21 | 16504 | . | . | . | . | .
COc1cccc2c1cc1c(=O)n(CC(=O)N3CCN(c4cccc(C)c4C)CC3)nc(C)n12 | . | . | . | . | . | .
O=[N+]([O-])c1ccc(CNCc2cc(Cl)ccc2O)cc1 | . | . | . | . | . | .
COc1ccc2nc(NC(=O)CSc3nnnn3C)sc2c1 | . | . | . | . | . | .
CCOC(=O)c1c(-c2ccccc2)oc2ccc(O)c(CN(C)C)c12 | . | . | . | . | . | .
O=C(OCC#CCSc1nc2ccccc2o1)c1ccco1 | 22148 | . | . | . | . | ?
O=C(Nc1cccc(S(=O)(=O)NC2=NCCCCC2)c1)c1ccc(Cl)cc1 | . | . | . | . | . | .
SMILES | Autofluor counter | Anthrax LF prot | FBA Mtb inh | GDH-TPI inh | BoNT F protease | BoNT-A LC inh2
COc1ccccc1CNC(=O)Cn1c(=O)c2cccn2c2cccnc21 | . | . | . | . | . | .
CCc1ccc(C(=O)CSc2n[nH]c(C)n2)cc1 | 21979 | . | . | . | . | .
COC(=O)CCc1c(C)c(C#N)c2nc3ccccc3n2c1N1CCCC1 | 22382 | . | . | . | . | .
CCOc1ccc(/C=C(\C#N)C(=O)Nc2ccccn2)cc1 | . | . | . | 37.8 | ? | ?
c1ccc(Cc2nnc3sc(-c4ccncc4)nn23)cc1 | 23785 | . | . | . | . | .
COc1ccc2cc(C(=O)O)ccc2c1 | ? | . | . | . | . | .
Cc1cc(=O)[nH]c(N/N=C/c2cc(C)n(-c3ccccc3)c2C)n1 | . | . | . | 43 | . | .
